High-throughput results as filed in PubChem BioAssay.
The list is not random: actives were taken first. Their share in the collection is about 3.7%.
ANO1 activ: activators or potentiators of mouse TMEM16A chloride channel | Q8BHY3 | HEK293 TMEM16A/YFP-H148Q/I152L, iodide quench fluorescence; stronger effect = lower value | B-score at 10 µM | hit rate 0.3% among 340,000 | AID 623877;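 active = fluorescence-ratio B-score plate-corrected deviation score at least 3 library SD below zero, with starting fluorescence score within 5 deviations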;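 note: channel opened by trigger with iodide after compound preincubation; score built on the fluorescence ratio of max minus min over baseline; more negative score means more quench and so TMEM16A activation or potentiation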
Kir21 block: Kir2.1 (mouse) channel inhibition; HEK293-Kir2.1, FluxOR thallium flux fluorescence; stronger effect = lower value; hit rate 0.85% among 310,000; AID 1672; B-score at 10 µM;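 active = fluorescence ratio B-score at or below minus 3 SD of library scores, with starting-brightness B-score within 2 SD, cut at about -4.2 in these data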;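 note: channel flux triggered by added potassium and thallium sulfate stimulus; B-score of peak minus minimum fluorescence over baseline after thallium stimulus; more negative B-score means stronger Kir2.1 block with less thallium influx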
CHT block: inhibits the human high affinity choline transporter; hit rate 0.86% among 310,000; B-score at 10 µM; Q9GZV3; CHT-expressing cells, membrane potential dye, choline response; stronger effect = lower value;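 active = B-score over 3 SD under the library average, and starting fluorescence ratio not unusually high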;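 note: choline stimulus applied at its EC90 after an EC20 pre-addition; B-score computed on integrated fluorescence ratio after choline addition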
Target sequence (Q9GZV3 whole entry, looked up): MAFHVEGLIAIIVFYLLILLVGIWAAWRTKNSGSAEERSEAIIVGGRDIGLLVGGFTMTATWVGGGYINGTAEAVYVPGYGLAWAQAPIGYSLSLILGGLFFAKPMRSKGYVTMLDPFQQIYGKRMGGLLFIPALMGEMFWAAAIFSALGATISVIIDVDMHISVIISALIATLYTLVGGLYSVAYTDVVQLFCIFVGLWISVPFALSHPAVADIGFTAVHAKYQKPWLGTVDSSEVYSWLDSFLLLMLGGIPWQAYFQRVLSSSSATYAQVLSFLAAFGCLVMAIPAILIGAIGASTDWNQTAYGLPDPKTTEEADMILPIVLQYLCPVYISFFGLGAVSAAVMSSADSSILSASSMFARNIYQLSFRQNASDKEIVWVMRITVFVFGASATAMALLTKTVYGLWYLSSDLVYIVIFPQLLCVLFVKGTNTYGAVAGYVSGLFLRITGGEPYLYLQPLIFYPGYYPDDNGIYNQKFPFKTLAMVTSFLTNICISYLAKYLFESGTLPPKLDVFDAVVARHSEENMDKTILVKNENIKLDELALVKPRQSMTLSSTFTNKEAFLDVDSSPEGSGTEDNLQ
TMEM16A inh: blocks the mouse calcium-activated chloride channel TMEM16A. hit rate 1.2% among 310,000. Q8BHY3. HEK293 TMEM16A/YFP iodide influx fluorescence, ionomycin. normalized B-score (activity score, 25-100; higher = stronger inhibition) at 10 µM;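 active = ratio plate-corrected score three or more library SD toward inhibition, starting fluorescence score within five deviations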;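 note: score derived from kinetic fluorescence span divided by baseline fluorescence per well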
GPR7 antag: human neuropeptides B/W receptor 1 antagonism | GPR7-expressing cells, fluorescence antagonist assay | inhibition, % at 4.4 µM | hit rate 1.1% among 290,000 | AID 1861; in the data active = inhibition above about 16%, passing the limit was not always enough;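 note: cells stimulated with the agonist NPW; 0% = agonist with vehicle and 100% = vehicle without agonist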
CHT PAM: allosteric activators of human choline transporter CHT; Q9GZV3; CHT-expressing cells, membrane potential dye, choline EC20; stronger effect = higher value; LV-AA mutant CHT in HEK293 cells; B-score at 10 µM; hit rate 0.49% among 310,000; AID 488977;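 active = initial fluorescence not abnormally high and integrated response B-score, plate-corrected, over 3 SD above library mean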
TMEM16A reconf: TMEM16A (mouse) chloride channel inhibition, re-confirmation. shares compounds with TMEM16A inh. HEK293 TMEM16A/YFP-H148Q, iodide quench fluorescence; ionomycin added to raise cell calcium. inhibition, % at 10 µM. hit rate 39% among 2,300. AID 652189;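 active = mean duplicate percent inhibition, scaled so buffer wells are 0 and the reference blocker 100, over three buffer SD above buffer mean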
TMEM16A Ca cntr: calcium mobilization counter-screen hit for TMEM16A inhibitor series; TMEM16A/YFP HEK293, Fluo4 calcium mobilization; calcium response (% of ionomycin), % at 10 µM; hit rate 2% among 2,300; shares compounds with TMEM16A inh;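 active = duplicate-averaged calcium signal over 20% of the ionomycin maximum, relative to buffer baseline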;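 note: each well's signal is peak minus trough fluorescence divided by its pre-addition baseline; 0% = buffer wells and 100% = ionomycin wells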
YFP-HEK293 quench: counter-screen for TMEM16A inhibitors: effect in parental YFP-HEK293 cells. shares compounds with TMEM16A inh. iodide YFP quench, ionomycin. YFP ratio F(max-min)/F0 at 10 µM. 2,300 tested, under 10 active;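 active = yellow fluorescent protein signal ratio exceeding the buffer control mean by over 5 SD of those controls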;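 note: ratio is mean of duplicate wells from kinetic YFP trace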
ClC-1 inh: selectivity of TMEM16A inhibitors: inhibition of rat ClC-1 chloride channel | CHO ClC-1-YFP, iodide influx fluorescence quench; iodide control reads 0, buffer control 100 | ratio percent, % at 10 µM | 2,300 tested, under 10 active | shares compounds with TMEM16A inh;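 active = duplicate-mean ratio percent above the mean of iodide-only control wells, which defines zero, plus 5 of their SD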;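 note: higher percent means stronger block of ClC-1 iodide influx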
Active calls of the source: *; i = inactive; · = no result shown.

SMILES	ANO1 activ	Kir21 block	CHT block	TMEM16A inh	GPR7 antag	CHT PAM	TMEM16A reconf	TMEM16A Ca cntr	YFP-HEK293 quench	ClC-1 inh
CN(C)S(=O)(=O)N1CCC(Oc2cccc(C(=O)NCCC3=CCCCC3)c2)CC1	i	-3.2	i	100*	21	i	22%*	i	-1.2	-20
CCc1cccc(C)c1NC(=O)CN(C)S(=O)(=O)c1ccc(-c2ccc(=O)[nH]n2)s1	i	-0.02	i	i	0	i	·	·	·	·
O=C(Nc1ccc(N2CCCCC2)cc1)c1ccc2ccccc2n1	i	-1.1	i	i	-11	i	·	·	·	·
COC(=O)C1CCN(c2cc(=O)n(-c3ccccc3Cl)c(=O)[nH]2)CC1	i	·	i	100*	7	i	i	i	-1.1	-6
C=CCn1c(C)cc(-c2csc(NC)n2)c1C	i	·	·	·	-13	·	·	·	·	·
Cc1cccc(-n2cnc3cc(C(=O)N4CCCCC4)ccc32)c1	i	0.87	i	25*	15	i	i	i	-1.1	0
O=C1CCc2ccc(NS(=O)(=O)c3ccc(F)cc3)cc2N1	i	0.66	i	i	-8	i	·	·	·	·
N#Cc1ccc(OCC(=O)OCC(=O)Nc2sccc2C(N)=O)cc1	i	·	·	·	·	·	·	·	·	·
CCOC(=O)c1c(NC(=O)CSc2nnc(Cc3ccccc3)o2)sc(C(C)=O)c1C	i	0.4	i	25*	6	i	16%*	i	-1.3	-21
CC(=O)c1ccc(NC(=O)NC2CCCCCCC2)cc1	i	0.41	i	i	-4	i	·	·	·	·
CCOc1ccc(S(=O)(=O)N(CC)CC(=O)N2CCOCC2)cc1C	i	-0.99	i	i	-19	i	·	·	·	·
CC/C(=N\NC(=O)CCC(=O)NCc1ccccc1)c1ccc(O)cc1	i	-1.2	i	i	-12	i	·	·	·	·
CC(C)c1nnc(SCC(=O)N2CCc3ccccc32)n1C	i	-0.5	i	100*	-8	i	i	i	-1	-3
O=C(c1cccc(COc2ccc(Cl)cc2Cl)c1)N1CCN(c2ccccn2)CC1	i	-0.41	i	100*	-16	i	i	i	-1.2	-14
COc1ccccc1NC(=O)c1cc(S(=O)(=O)N2CCCC2)cn1C	i	0.01	i	i	-12	i	·	·	·	·
CCC(=O)N(C1=C(NC)C(=O)c2ccccc2C1=O)C(C)C	i	-0.52	i	i	-21	i	·	·	·	·
COc1ccc(C)cc1NC(=O)CSc1nnc(-c2ccc(Br)cc2)o1	i	-0.98	i	100*	5	i	i	i	-0.92	-24
C(/C=C/c1ccccc1)=N/N1CCN(c2ccccc2)CC1	i	-0.82	i	25*	-8	i	i	i	-0.93	-12
CCc1ccccc1N(C)C(=O)CCc1nc(-c2ccc(C)cc2)no1	i	-1.7	i	100*	-17	i	i	i	-1.1	6
NC(=O)COC(=O)c1cccc(S(=O)(=O)N2CCN(c3ccc(F)cc3)CC2)c1	i	-0.36	i	i	-4	i	·	·	·	·
CC1CCN(Cc2cc(=O)oc3ccc4ccccc4c23)CC1	i	-0.19	i	i	-17	i	·	·	·	·
C(=N\Nc1ccccc1)/c1nc2ccccc2s1	i	-1.7	i	i	-10	i	·	·	·	·
c1ccc(-c2nc3cnccn3c2Nc2ccc3c(c2)OCCO3)cc1	i	-0.05	i	i	27	i	·	·	·	·
CCOc1ccc(OCC)c(NC(=O)CCn2c(=O)oc3ccccc32)c1	i	0.35	i	100*	-15	i	i	i	-1	-6
Cc1ccc(-c2c3c(nc4sc(C(N)=O)c(N)c24)CCC3)cc1	i	0.57	i	i	-5	i	·	·	·	·
SMILES	ANO1 activ	Kir21 block	CHT block	TMEM16A inh	GPR7 antag	CHT PAM	TMEM16A reconf	TMEM16A Ca cntr	YFP-HEK293 quench	ClC-1 inh
O=C(CSc1ccccn1)N1CCN(c2cccc(Cl)c2)CC1	i	-0.78	i	25*	-4	i	i	i	-0.89	-14
CCSc1nnc(NC(=O)Cc2ccc(OC)c(OC)c2)s1	i	-0.52	i	100*	12	i	i	i	-0.86	-13
CCOC(=O)c1sc(NC(=O)c2cccc(S(=O)(=O)N3CCc4ccccc43)c2)c(C#N)c1C	i	-0.05	i	25*	-9	i	26%*	i	-0.89	-5
O=C(CCCCCn1c(=O)[nH]c2ccsc2c1=O)NCc1ccc2c(c1)OCO2	i	1.4	i	25*	-11	i	i	i	-1.2	-7
Cc1ccc(N=C2NC(=O)/C(=C\c3ccsc3)S2)c(C)c1	i	-1.1	i	i	3	i	·	·	·	·
CCOC(=O)c1nc(C)nc(Sc2n[nH]c(-c3cc(C(F)(F)F)cc(C(F)(F)F)c3)n2)c1C	i	-0.29	i	25*	-8	i	30%*	i	-0.99	-22
Cc1ccccc1C(=O)Oc1cccc(Nc2ncnc3ccccc23)c1	i	-0.56	i	25*	12	i	30%*	i	-0.92	-14
COc1cccc(OCCN2CCN(c3ncnc4c3cnn4-c3ccccc3)CC2)c1	i	2.7	i	100*	-7	i	i	i	-0.88	-10
CCCn1c(SCC(=O)N2CCc3ccccc3C2)nc(O)cc1=O	i	·	·	·	·	·	·	·	·	·
COc1ccc(CCNC(=O)CCN2C(=O)C(C)Oc3ccc(C)cc32)cc1OC (stereo unspecified)	i	-0.7	i	100*	0	i	i	i	-1.2	-10
COc1ccc(Cc2nc(C(=O)Nc3ccc(F)cc3)cs2)cc1	i	-0.01	i	100*	-6	i	26%*	i	-0.71	-8
CCn1cc(C(=O)OCc2cccc(Br)c2)c(=O)c2ccc(C)nc21	i	1.9	i	i	-5	i	·	·	·	·
S=C(NCc1ccc(Cl)cc1Cl)NC1CCCCC1	i	0.18	i	25*	-8	i	52%*	i	-0.98	-16
COc1ccc(-n2nc([N+](=O)[O-])c(=NCCc3cccc(C)c3)n2O)cc1	i	0.48	i	i	-7	i	·	·	·	·
